Compound activity: PubChem BioAssay, National Center for Advancing Translational Sciences (NCATS)
Tau FP inhib = tau fibrillization inhibition (FP); P10636; K18 P301L tau heparin fibrillization, Alexa594 FP, 6 h; Potency, µM (highest dose often 57.7 µM), without a hit: top-dose activity, negative = inhibition, most hits filed as inhibitors; 280,000 compounds, 0.39% hits; AID 1468; note: % is set by controls: 0 for no effect and ±100 for the full control effect; nearly all actives have a fitted effect of over 55% in size
Target sequence (P10636 561-689 P618L limits assumed): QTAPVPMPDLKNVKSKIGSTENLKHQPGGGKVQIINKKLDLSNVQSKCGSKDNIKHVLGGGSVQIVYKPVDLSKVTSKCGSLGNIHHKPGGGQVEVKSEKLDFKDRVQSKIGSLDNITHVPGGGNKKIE
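Human K18 P301L fragment (15 uM unlabeled plus 0.24 uM Alexa 594-labeled) in 100 mM sodium acetate pH 7 with compound, aggregation induced by 20 uM heparin for 6 hr at 37 C. ThT (30 uM) added for 1 hr, then Alexa 594 FP read.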
HTT ATP protect = protects HTT-Q103 PC12 cells, measured by ATP; PC12 HTT-Q103 induced, cytoprotection, ATP luminescence, 40 h; Potency, µM (highest dose often 56.4 µM), for inactives: cytoprotection (ATP increase), actives largely listed as activators; 230,000 compounds, 0.14% hits; AID 1471; note: % of control where 0% means no effect; nearly all actives have a fitted effect of over 45% in size
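PC12 cells stably carrying ecdysone-inducible Htt exon 1 (Q103)–GFP were induced with 100 nM tebufenozide (final) alongside library compounds in a dose series. Cytoprotection was scored as retained ATP by ATPlite luminescence.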
Tau fluor counter = counter-screen for tau fibril formation inhibitors | tau K18 P301L Alexa594 fluorescence, heparin fibrillization | 280,000 compounds, 0.93% hits | Potency, µM (top dose mostly 57.7 µM), for inactives: at the top dose activity change, negative = decrease | AID 1463; note: % is set by controls: 0 for no effect and ±100 for the full control effect; nearly all actives have a fitted effect of over 55% in size
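Human tau K18 P301L (15 uM unlabeled, 0.24 uM Alexa 594-labeled) in 100 mM sodium acetate pH 7 with 20 uM heparin, 6 hr at 37 C. ThT 30 uM added, 1 hr ambient; Alexa 594 FP and total fluorescence read at 555/632 nm.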
HttQ103 aggreg = reduces HttQ103-GFP aggregates in PC12 cells; PC12 HttQ103-GFP aggregates, Acumen cytometry, 40 h; Potency, µM (highest dose often 46.1 µM), for inactives: top-dose activity change, negative = inhibition, most hits filed as inhibitors; 220,000 compounds, 1.1% hits; AID 1688; note: % is set by controls: 0 for no effect and ±100 for the full control effect; nearly all actives have a fitted effect of over 60% in size
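Aggregates are detected as GFP objects 1–25 µm with signal 6 STDEV over background in lysates of induced PC12 cells. These carry Huntingtin exon 1 with 103 glutamines fused to GFP under an ecdysone promoter; compounds titrated.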
Tau fibril ThT = tau fibrillization inhibition (ThT binding). Potency, µM (top dose mostly 57.4 µM), without a hit: at the highest dose activity, negative = inhibition, most hits filed as inhibitors. P10636. recombinant tau K18 P301L (four-repeat tau fragment), heparin-induced fibrillization, ThT fluorescence. 270,000 compounds, 2.1% hits; note: % is set by controls: 0 for no effect and ±100 for the full control effect; nearly all actives have a fitted effect of over 55% in size
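Heparin-induced (20 uM) aggregation of recombinant human K18 P301L tau, 15 uM unlabeled with 0.24 uM labeled, pH 7 acetate buffer, 6 hr at 37 C with compound. Fibrils quantified by 30 uM ThT fluorescence after 1 hr ambient incubation.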
The depositor's hits bear a star; ? = inconclusive; / = not tested or not shown; [ ] = dose if it differs, or a comment. A selection: hits, their analogues and other compounds. The true share with any hit is near 3.7%. Calls come from the whole dose curve; as a rule, active = well fitted curve in the direction sought with a large enough effect; inconclusive = small, poorly fitted or top-dose-only effect, or another doubt; inactive = no such curve, though single readings can be large; an effect the other way counts as inactive or inconclusive. Potency is the fitted concentration of half-maximal effect.

SMILES	Tau FP inhib	HTT ATP protect	Tau fluor counter	HttQ103 aggreg	Tau fibril ThT
COc1ccc(-n2cnc3ccccc32)cc1	0.2%	-10.6%	-13.5%	14.1µM*	-15.6%
Cc1ccccc1CNC(=O)CCC(=O)N1CCSc2ccccc21	3.2%	/	-0.3%	/	0.4%
CCN(CC)S(=O)(=O)c1cccc(-c2n[nH]c(=S)n2/N=C/c2ccc(OC(F)F)cc2)c1	?	-1.9%[1.9 µM]	?	22.4µM*	?
C/C(=N\NC(=O)c1cccc(Cl)c1)c1cccc(NC(=O)c2ccco2)c1	-0.9%	13.0%[10 µM]	-24.7%	-5.6%	?
O=S1(=O)C=C(Sc2nc3ccccc3s2)c2ccccc21	?	2µM*	-13.7%	4.47µM*	10µM*
COc1cc(SC)ccc1C(=O)NC(C)C	6.9%	12.6µM*	6.4%	0.5%	-10.7%
Cc1cc(C)c(S(=O)(=O)/N=C2/C=C(Sc3ncn[nH]3)C(=O)c3ccccc32)cc1C	-1.2%	-98.3%[10 µM]	4.0%	3.55µM*	3.5%
O=C(c1cccs1)[C@@H]1[C@@H]2C(=O)N(Cc3ccc4c(c3)OCO4)C(=O)[C@@H]2C2c3ccccc3C=CN21 (stereo not given in full)	?	11.8%	?	14.7%	22.4µM*
O=C(O)c1cc(-c2ccc(-c3ccccc3)cc2)nc2cc3ccccc3cc12	/	-31.2%[10 µM]	/	/	/
CCCCC/C=C\C/C=C\C=C\[C@@H](O)C/C=C\CCCC(=O)O	2.4%	-25.0%	-17.3%	/	-17.6%
CCc1c(O)nc(SCC(=O)Nc2ccc(C)cc2)n(C2CCCCC2)c1=O	2.8%	-33.4%[0.074 µM]	-12.2%	11.2µM*	-11.6%
N#Cc1c(Nc2ccccc2Cl)s[nH]c1=O	8.91µM*	-16.4%[10 µM]	?	11.4%[9.22 µM]	7.94µM*
Cn1sc(NC(=O)c2ccc(Cl)cc2)nc1=O	1.3%	-77.8%	1.8%	?	15.4%
CC(C)CO/N=C1/C[C@@H](O)[C@@H](O)[C@@H]2[C@@H]3C(=O)N(c4cccc(Oc5ccccc5)c4)C(=O)[C@H]3CC[C@H]12	0.3%[11.6 µM]	10.7%[10 µM]	-7.2%[11.6 µM]	/	-7.4%[11.5 µM]
Cc1nc(-c2ccc(Cl)cc2)sc1CCNC(=O)C(=O)Nc1ccc2c(c1)OCO2	0.5%	/	2.7%	/	?
c1ccc(N2CCN(c3nc(-c4cccs4)nc4ccccc34)CC2)cc1	-5.4%	8.9%[10 µM]	-15.8%	12.6%	?
CC[n+]1c(/C=C(\C)SC)sc2ccccc21	-0.4%	-15.9%	-3.4%	-29.6%	1.4%
CS(=O)(=O)Nc1ccccc1C(=O)Nc1ccccc1Cl	0.9%	35.5%[10 µM]	-0.7%	-10.9%	-5.5%
NS(=O)(=O)c1ccc(N/N=C/c2cn(-c3ccccc3)nc2-c2cccs2)c([N+](=O)[O-])c1	16.0%	-57.2%[10 µM]	?	7.6%	2.51µM*
Cc1cccn2c(=O)c3cc(C(=O)NCCc4ccccc4)c(=N)n(CCCn4ccnc4)c3nc12	25.1µM*	-85.3%	11.2µM*[quencher]	?	11.2µM*
N#Cc1cc([N+](=O)[O-])cnc1N(CCO)CCO	0.8%	14.3%[10 µM]	-2.2%	12.6µM*	-2.9%
COc1ccc(S(=O)(=O)N2CN(Cc3ccco3)c3nc4ccccc4nc32)cc1	?	6.3%[0.074 µM]	-29.9%	?	22.4µM*
NNc1nc2ccc(F)cc2s1	?	2.7%[10 µM]	17.8µM*[quencher]	5.4%	25.1µM*
Cn1c(/C(C#N)=C/c2ccccc2Br)nc2ccccc21	5.6%	/	-0.8%	/	?
COc1ccc(C(=O)/C=C/Nc2ccc([N+](=O)[O-])cc2C)cc1OC	?	-0.2%[10 µM]	?	-7.9%	1.58µM*
SMILES	Tau FP inhib	HTT ATP protect	Tau fluor counter	HttQ103 aggreg	Tau fibril ThT
CC1=C(C(=O)OCc2ccc3c(c2)OCO3)C(c2ccc(Cl)cc2)NC(=O)N1 (stereo not given)	-2.1%	-3.0%	-9.5%	1µM*	0.6%
CCOc1cccc(C2c3c(oc4ccc(F)cc4c3=O)C(=O)N2c2cc(C)ccn2)c1 (stereo not given)	-15.9%	/	-25.7%	/	-11.8%
C=CCn1c(CNc2ccccc2)nnc1SCC(=O)N/N=C/c1ccccc1O	10.5%	-48.9%	-18.6%	17.8µM*	-5.8%
Cc1cc(Nc2ccccc2)nn1C(=O)c1ccc(Br)cc1	10.0%	9.9%	7.94µM*[quencher]	11.5%	-9.5%
CC1=NN(c2ccccc2)C(=O)/C1=C/c1ccc[nH]1	-2.0%	13.1%[10 µM]	-20.3%	-25.1%	12.6µM*
Nc1c(C(=O)NCc2cccs2)nnn1CC(=O)Nc1cccc(F)c1	-12.7%	/	-6.2%	/	-4.4%
C/C(=N\NC(N)=S)c1ccc(-n2ccnc2)cc1	-2.5%	27.9%[10 µM]	-0.1%	-20.2%[9.22 µM]	?
CN(C)c1ccc(/C=C/C(=O)c2ccccc2O)cc1	?	-32.7%	?	-16.4%	3.98µM*
N=C1S/C(=C\c2ccco2)C(=O)N1c1nccs1	-2.2%	-81.3%	-22.3%	-31.3%	15.8µM*
C[N@+]1(CCC(=O)c2ccccc2)CC[C@H]2CC[C@H](C2)C1	/	-10.8%[10 µM]	/	/	/
O=C(Nc1cccc2cccnc12)[C@@H]1[C@@H](C(=O)O)[C@H]2CC[C@@H]1O2	/	-3.4%[10 µM]	/	/	/
CCCCOc1ccc(Cn2c(=O)oc3ccc(C)cc32)cc1	-11.5%	/	-1.8%	/	5.2%
Cn1c(=O)c2c(nc(N/N=C/c3ccncc3)n2Cc2ccccc2)n(C)c1=O	0.5%	-3.6%[10 µM]	-1.8%	0.0%[9.22 µM]	1.3%
COc1ccc(N=C2NC(=O)S/C2=C\c2ccc(N(C)C)cc2)cc1	?	-49.2%	?	-4.9%	1.12µM*
CC1=C(c2ccccc2)[N+](=O)C2(CCCC2)N1[O-]	-3.1%	-4.4%	3.8%	-5.4%	-9.5%
CCNc1ccccc(C(=O)/C=C/c2ccc3c(c2)OCO3)c1=O	?	4.8%	?	?	14.1µM*
CCOc1ccc(S(=O)(=O)n2cnc3cc(C)c(C)cc32)cc1	1.8%	1.5%[10 µM]	-2.8%	11.2µM*	-1.9%
COc1ccc(N(CC(=O)N/N=C(\C)CCc2ccccc2)S(=O)(=O)c2ccc(C)cc2)cc1	/	3.55µM*	/	10.9%[9.22 µM]	/
Cc1nn(-c2ccccc2)c(N2CCCC2)c1/C=N/Nc1ccc(S(N)(=O)=O)cc1[N+](=O)[O-]	-5.5%	4.4%[10 µM]	14.1µM*[quencher]	-7.0%	5.01µM*
CCOC(=O)c1sc2nc3c(SCCC(=O)O)cc(C(=O)c4cc(OC)ccc4O)cn3c(=O)c2c1C	-4.3%	/	-23.7%	3.8%	25.1µM*
CCOC(=O)c1c(C)[nH]c(N=Nc2cc(C(=O)O)cc(C(=O)O)c2)c1C	-0.9%	-14.1%[10 µM]	-4.9%	3.1%[9.22 µM]	?
COc1ccc(CCNS(=O)(=O)c2cccc(C)c2)cc1OC	-0.4%	-6.7%[10 µM]	-6.6%	7.9%	-1.9%
O=S(=O)(c1ccc(-c2cc(C(F)(F)F)on2)s1)N1CCN(c2ccc(F)cc2)CC1	1.2%	/	-3.6%	/	4.6%
